SW480 rerep: inducers of DNA re-replication in SW480 colon cancer cells. Potency, µM (top dose mostly 46.1 µM), for inactives: at the top dose re-replication activation, hits mostly activators. SW480 DNA re-replication, Hoechst DNA content imaging, 48 h. 340,000 compounds, 1.8% hits. AID 624297; further: potency means the concentration at half of the fitted maximal effect; % of control where 0% means no effect; nearly all actives have a fitted effect of over 55% in size
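Quantitative HTS format with DMSO vehicle controls; 48 hr drug incubation at 37 C, then 40 min Hoechst staining and scanning imager measurement at 405 nm excitation.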
DT40 TDP1 no CPT: qHTS for Inhibitors of human tyrosyl-DNA phosphodiesterase 1 (TDP1): qHTS in cells in absence of CPT; Potency, µM (highest dose often 46.2 µM), for inactives: at the top dose activity change, negative = growth inhibition, most hits filed as inhibitors; 420,000 compounds, 15% hits; AID 686978, 2013; DT40 Tdp1-/- hTDP1 cells, no CPT, ATP luminescence, 48 h; further: potency means the concentration at half of the fitted maximal effect; on the % scale 0 is the no-effect control and ±100 the full control effect; nearly all actives have a fitted effect of over 55% in size
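Growth kinetics read by CellTiter-Glo luminescence after ≥48 hr at 37 °C. Cells: DT40 Tdp1-/- stably carrying human TDP1, 400 per well, compound exposure in the absence of CPT (DMSO vehicle).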
IL1B secr inh: inflammasome signaling inhibition, IL-1 beta readout | THP-1 LPS/ATP IL-1B secretion, AlphaLISA, 16 h; stronger effect = lower value | activity change, % at 57.5 µM | 360,000 compounds, 4.7% hits | AID 743279; in the data active means activity change below about -50%; inconclusive means mostly about -30% to -49%; further: on the % scale 0 is the no-effect control and ±100 the full control effect
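THP-1 cells pretreated 1 hr with compounds (up to 57.5 uM final), then stimulated with LPS (250 ng/mL final) plus ATP (1.25 mM final); secreted IL-1B measured by AlphaLISA after 16 hr, decreased signal indicating inhibition.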
BCR signal inh: blocks chronic active B-cell receptor signaling; AID 493014; ABC-DLBCL IkBa-CBG/CBR reporter, luminescence ratio, 4 h; 340,000 compounds, 0.05% hits; Potency, µM (top dose mostly 46.1 µM), for the others: at the top dose activity change, negative = inhibition, most hits filed as inhibitors; active means well fitted inhibition curve with a large enough effect in the signal ratio, with a control signal flat, not every such curve was filed as active; inconclusive means small, poorly fitted or top-dose-only effect, or effect the other way, or a change in a side signal; the % refers to the signal ratio;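 further: potency means the concentration at half of the fitted maximal effect; plate controls were basal doxycycline-induced cells for no effect and cells given 10 µM MG132 for full effect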
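TMD8 human ABC-DLBCL cells with doxycycline-inducible IκBα–green luciferase fusion and unfused red luciferase, in 0.5% FBS medium; compounds up to 46 uM, 4 h at 37C. Green/red luminescence ratio, filter-overlap corrected, fitted to concentration-response curves.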
DT40 TDP1 CPT: DT40-hTDP1 cell growth loss with CPT | AID 686979 | Potency, µM (titrated, usually from 46.2 µM), for inactives: at the highest dose activity change, negative = growth inhibition, usual class: inhibitors | chicken DT40 Tdp1-/-;hTDP1 cells + 20 nM CPT, ATP luminescence, 48 h | 420,000 compounds, 12% hits; further: potency means the concentration at half of the fitted maximal effect; on the % scale 0 is the no-effect control and ±100 the full control effect; nearly all actives have a fitted effect of over 55% in size
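Chicken DT40 Tdp1-/- cells complemented with human TDP1, 400 cells/well, exposed to compounds plus 20 nM camptothecin for at least 48 h at 37 C; viability read as ATP content by CellTiter-Glo luminescence.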
MCF10A rerep: DNA re-replication induction in MCF 10a cells | MCF 10A DNA re-replication, Hoechst nuclear intensity, 48 h | Potency, µM (doses to about 46.1 µM), for inactives: top-dose activity, positive = re-replication, most hits filed as activators | 350,000 compounds, 2.9% hits; further: potency means the concentration at half of the fitted maximal effect; % of control where 0% means no effect; nearly all actives have a fitted effect of over 50% in size
Active calls of the source: *; ? = inconclusive; · = not tested or not shown; [ ] = remark or other dose. In the library only some 19% were active in any assay of this set; here they are far more common. Unless noted, the call rests on the fitted dose curve; in most records, active means well fitted curve in the direction sought with a large enough effect; inconclusive means small, poorly fitted or top-dose-only effect, or another doubt; inactive means no such curve, though single readings can be large; an effect the other way counts as inactive or inconclusive.

SMILES | SW480 rerep | DT40 TDP1 no CPT | IL1B secr inh | BCR signal inh | DT40 TDP1 CPT | MCF10A rerep
O=S(=O)(c1ccc(OC(F)(F)F)cc1)N1CCC(c2nc3ccccc3s2)CC1 | · | 23% | · | · | 11% | ·
Cc1c(C(=O)Nc2ccccc2F)sc2ncn(CC(=O)N3CCOCC3)c(=O)c12 | 10% | -1% | 13 | 0% | -3% | 7%
CCOC(=O)c1ccccc1NC(=O)C1CC(=O)N(C2CCCC2)C1 (centres undefined) | -3% | -17% | -6 | · | ? | 9%
C=Cc1ccc(Cn2c(C)c(C(=O)NCc3ccc4c(c3)OCCO4)sc2=O)cc1 | · | 10µM* | -5 | · | ? | ·
COc1cc(/C=C/CNC[C@H]2O[C@@H](n3cc(C)c(=O)[nH]c3=O)C[C@@H]2O)ccc1O | · | ? | 7 | · | 7% | ·
COc1ccc(Cn2nnnc2CN2CCc3ccccc32)cc1 | 23µM* | -7% | 24 | -17% | -14% | 9%
COc1ccc(C(=O)NNC(=O)CSc2nc(C(C)C)nc3ccccc23)cc1 | 1% | -24% | -93* | -14% | -4% | ?
O=C(Nc1ccc(Cl)cc1C(=O)c1ccccn1)c1ccccc1 | · | ? | 7 | · | -3% | ·
CC1(C)CC(=O)C=C(c2cccc(Cl)c2O)C1 | -4% | -5% | -7 | ? | -21% | 6%
CC(C)C(=O)NC(=S)Nc1c(Cl)ccc2nsnc12 | -12% | ? | 15 | -2% | -3% | 18µM*
C=CCc1cccc(/C=N/NC(=O)C[n+]2ccccc2)c1O | ? | ? | 266 | 0% | ? | 25%
O=S(=O)(Nc1ccc(F)c(C(F)(F)F)c1)c1ccc(N2CCCCS2(=O)=O)cc1 | · | 12µM* | · | · | 21µM* | ·
CCCCCC(=O)O[C@]1(C(C)=O)CC[C@H]2[C@@H]3CCC4=CC(=O)CC[C@]4(C)[C@H]3CC[C@@]21C | ? | 18µM* | 0 | 3% | 26µM* | ?
CN(CC(=O)Nc1ccc(F)c(F)c1F)C(=O)C1CCCC1 | -3% | -5% | 47 | -1% | -3% | -2%
Cc1cccc(N2CCN(C(=O)c3ccc(-n4cncn4)c([N+](=O)[O-])c3)CC2)c1C | 1% | -26% | -14 | -6% | 21µM* | -13%
Clc1ncccc1-c1nc2ccccc2s1 | 2% | -10% | 25 | ? | 19% | -3%
Cc1ccc(C(=O)CSc2nc(C)cc(C)c2C(=O)Nc2cccc(C)c2)cc1 | · | ? | · | · | 21µM* | ·
CCCCCCCCCCOCC(O)CN (centres undefined) | 0% | 6.7µM* | · | · | 6.7µM* | ?
Cc1ccc(Nc2nc3ccccc3n3cnnc23)cc1C | 6% | ? | 61 | ? | 5% | 8%
CN1CCC2(CC1)CCN(C(=O)c1cccc(F)c1)CC2 | · | -1% | · | · | 21% | ·
COc1ccc(CN2CCCC(c3nc(C)ncc3-c3ccc(F)cc3)C2)c(OC)c1OC (centres undefined) | · | ? | · | · | 12µM* | ·
CC(=O)N1c2ccc(S(=O)(=O)NCC3CCC(C(=O)Nc4cc(C)ccc4C)CC3)cc2CC1C (centres undefined) | · | 18µM* | · | · | 23µM* | ·
O=C(C1CCN(S(=O)(=O)c2cccc3cccnc23)CC1)N1CCCCC1 | 1% | -18% | 56 | 2% | 1% | -3%
CNCc1ccccc1Sc1cccc2ccccc12 | ? | 23µM* | -55* | ? | 23µM* | ?
C#CCOCCOCCOCCNc1nc(N2CCN(C(=O)[C@H](CCCCN)n3cc(CCCC)nn3)CC2)nc(N2CCN(C(=O)[C@H](Cc3ccc(O)cc3)n3cc(CCO)nn3)CC2)n1 | -41% | -11% | ? | 4% | -3% | -1%
Cc1ccc2c(c1)c1c(n2CC(O)CNC2CCCCC2)CCCC1 (centres undefined) | 3% | 15µM* | -112* | -9% | 23µM* | ?
O=C(CC1(O)C(=O)Nc2cc(Cl)cc(Cl)c21)c1ccccc1O (centres undefined) | ? | ? | -80* | ? | ? | 15µM*
COc1cc(/C=C/C(=O)OCC(=O)NC(C)c2ccccc2)cc(OC)c1OC (centres undefined) | -4% | -22% | ? | -11% | 11% | 13%

Screening results (PubChem BioAssay)
